# In ChEMBL document CHEMBL3988442, “University of Dundee, Small-Polar-MMV Screening Library” (2021):
# Biological target: AMP-activated protein kinase, AMPK (Homo sapiens) (UniProt P54646+O43741+P54619+Q9UGJ0+Q9Y478+Q13131+Q9UGI9)
# Assay: AMP-dependent Kinase enzyme assay. An in vitro enzyme assay that detects ADP turnover that is directly proportional to AMPK activity. This uses naive AMPK that is activated during the assay with MK-8722
# Type: functional
# Set-up: scale not given: direction of the effect not stated beside the values
# Details: 30 µM
row,Compound,Percent Effect
1,Cc1nc2c(c(N3CCCOCC3)n1)CCN(c1nccs1)CC2,-16.9%
2,COCCCN1CC2(CCN(C(=O)c3ccc(=O)n(C)c3)CC2)CC1=O,9.31%
3,COc1ncc(NCc2ccc(Cl)c(Cl)c2)cc1C(N)=O,18.2%
4,O=C(NC1CCOCC1)c1cccc(C2CCCNC2)c1 (stereo unspecified),2.1%
5,CC(C)c1ccc(/C=C/CC(=O)NC2CCN(C(N)=O)C2)cc1 (stereo unspecified),1.32%
6,Cc1c(C(=O)N2CCCN(S(C)(=O)=O)CC2)cnn1C,10.1%
7,O=C(NC1CCN(Cc2ccc(F)cc2)CC1)c1ccc2c(c1)CCC2,-2.43%
8,CC(C)C(CCO)NC(=O)Nc1ccc(-c2csnn2)cc1 (stereo unspecified),13.2%
9,CCC1COCCN1C(=O)NCc1nccn1CCc1ccccc1 (stereo unspecified),-3.33%
10,CN(Cc1cc(Br)cn1C)C(=O)Cc1cccnc1,-10.2%
11,CN(Cc1csc(-c2ccccc2)n1)Cc1ncccc1C(=O)O,5.39%
12,O=C(CC1COCCN1)N1CCCN(C2Cc3ccccc3C2)CC1 (stereo unspecified),-11.6%
13,CCOc1cc(NC(=O)N2CCOC3(CCC3)C2)ccc1C,-1.23%
14,O=C(NCc1nncn1C1CC1)c1cccnc1Oc1ccccc1,1.39%
15,Cc1n[nH]c(C)c1NC(=O)NCc1ccccn1,-10.3%
16,CC(CN1CCOCC1)NC(=O)N1CCCC1 (stereo unspecified),12.9%
17,CN(CCc1ccncc1)CCc1nccs1,1.48%
18,CCCn1cc(NC(=O)c2cccc(CN3CC[C@H](O)C3)c2)nn1,-5.04%
19,CCN(C)Cc1cccc(CNC(=O)CSCc2ccccn2)c1,4.61%
20,CN(C)C(=O)CN1CCCC(c2nccnc2-c2cccc(Cl)c2)C1 (stereo unspecified),19.9%
21,O=C(c1nnn(-c2ccc(Cl)cc2)n1)N(CCO)Cc1ccccc1,3.07%
